Experimental data published in PubChem BioAssay AID1159580 (chemical genetic matrix, 2015).
Where “and” joins values, the source holds several entries; their conditions need not be identical. Equal entries are not always repeated. About 2,000 (36%) of roughly 5,500 compounds were called active. Not shown: some 18% with an inconclusive outcome. Cut-off read from the data, not from the text of the source: active = normalized growth mostly below about 0.91 (no sharp cut-off); inconclusive = no clear call, values can overlap the other calls; inactive = mostly above about 0.92. This is one part of the list.

Experiment: chemical genetic growth profiling, strain panel (AID 1159580);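 note: tested at 20 µM; growth read once vehicle control cultures reached saturation at 30 °C; 1 = growth at the plate median or of vehicle wells; lower values mean less growth of the strain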
Settings: S. cerevisiae deletion strains, growth OD

Measured: normalized growth

Cc1onc(-c2ccccc2Cl)c1C(=O)N[C@@H]1C(=O)N2[C@@H]1SC(C)(C)[C@@H]2C(=O)O
inactive: locus YAL013W, strain DEP1, stronger effect = lower value 1.01 | locus YAL021C, strain ccr4, stronger effect = lower value 1.06 | locus YAL026C, strain drs2, stronger effect = lower value 1.02 | locus YAL030W, strain snc1, stronger effect = lower value 1.02 | locus YBL061C, strain skt5, stronger effect = lower value 1.02 | locus YBR009C, strain hhf1, stronger effect = lower value 0.994 | locus YBR021W, strain FUR4, stronger effect = lower value 1.02 | locus YBR023C, strain chs3, stronger effect = lower value 1.03 | locus YBR171W, strain sec66, stronger effect = lower value 1.03 | locus YBR229C, strain ROT2, stronger effect = lower value 1.01 | locus YBR231C, strain swc5, stronger effect = lower value 1.03 | locus YBR279W, strain paf1, stronger effect = lower value 1 | locus YCL011C, strain gbp2, stronger effect = lower value 1.02 | locus YCL016C, strain dcc1, stronger effect = lower value 1.01 | locus YCL029C, strain bik1, stronger effect = lower value 1.05 | locus YCL069W, strain vba3, stronger effect = lower value 1.03 | locus YCR088W, strain abp1, stronger effect = lower value 1.01 | locus YDL005C, strain med2, stronger effect = lower value 1.02 | locus YDL035C, strain GPR1, stronger effect = lower value 1 | locus YDL040C, strain nat1, stronger effect = lower value 1.02 | locus YDL074C, strain BRE1, stronger effect = lower value 1.03 | locus YDL101C, strain DUN1, stronger effect = lower value 1.01 | locus YDL134C, strain PPH21, stronger effect = lower value 1.01 | locus YDL185W, strain tfp1, stronger effect = lower value 1.01 | locus YDL192W, strain arf1, stronger effect = lower value 1.01 | locus YDR001C, strain nth1, stronger effect = lower value 1.04 | locus YDR069C, strain doa4, stronger effect = lower value 1.03 | locus YDR101C, strain arx1, stronger effect = lower value 1.02 | locus YDR137W, strain rgp1, stronger effect = lower value 0.971 | locus YDR150W, strain NUM1, stronger effect = lower value 1 | locus YDR159W, strain sac3, stronger effect = lower value 1 | locus YDR162C, strain NBP2, stronger effect = lower value 1.02 | locus YDR195W, strain ref2 1.03 | locus YDR297W, strain sur2, stronger effect = lower value 1.02 | locus YDR318W, strain mcm21, stronger effect = lower value 1.03 | locus YDR334W, strain swr1, stronger effect = lower value 1 | locus YDR335W, strain msn5, stronger effect = lower value 1.01 | locus YDR388W, stronger effect = lower value 1.02 | locus YDR392W, strain spt3, stronger effect = lower value 0.998 | locus YDR502C, strain sam2, stronger effect = lower value 1.02 | locus YEL003W, strain gim4, stronger effect = lower value 1.02 | locus YEL037C, strain rad23, stronger effect = lower value 1.02 | locus YEL061C, strain CIN8 (second series), stronger effect = lower value 1.02 | locus YEL061C, strain CIN8, stronger effect = lower value 1.01 | locus YER015W, strain faa2, stronger effect = lower value 1.02 | locus YER016W, strain bim1, stronger effect = lower value 0.994 | locus YER110C, stronger effect = lower value 1.01 | locus YER111C, strain swi4, stronger effect = lower value 1.03 | locus YER155C, strain BEM2 (second series), stronger effect = lower value 1.06 | locus YER155C, strain BEM2, stronger effect = lower value 1.01 | locus YER167W, strain BCK2, stronger effect = lower value 1.01 | locus YFR010W, strain ubp6, stronger effect = lower value 1.02 | locus YGL078C, strain dbp3, stronger effect = lower value 1.02 | locus YGL086W, strain mad1, stronger effect = lower value 1.01 | locus YGL167C, strain pmr1, stronger effect = lower value 1.03 | locus YGL173C, strain kem1, stronger effect = lower value 1.01 | locus YGL227W, strain vid30, stronger effect = lower value 1.01 | locus YGL240W, strain doc1, stronger effect = lower value 1.02 | locus YGL248W, strain PDE1, stronger effect = lower value 1.02 | locus YGL253W, strain hxk2, stronger effect = lower value 1.02 | locus YGR078C, strain PAC10, stronger effect = lower value 1.01 | locus YGR135W, strain pre9, stronger effect = lower value 1.03 | locus YGR229C, strain SMI1, stronger effect = lower value 1.02 | locus YGR252W, strain gcn5, stronger effect = lower value 1.05 | locus YHR013C, strain ard1, stronger effect = lower value 1.04 | locus YHR027C, strain rpn1, stronger effect = lower value 1.02 | locus YHR030C, strain SLT2, stronger effect = lower value 1.01 and 1 | locus YHR079C, strain IRE1 (second series), stronger effect = lower value 1.02 | locus YHR079C, strain IRE1, stronger effect = lower value 1 | locus YHR094C, strain hxt1, stronger effect = lower value 1.02 | locus YHR129C, strain ARP1, stronger effect = lower value 1.01 | locus YHR142W, strain chs7, stronger effect = lower value 1.02 | locus YHR200W, strain rpn10, stronger effect = lower value 1.03 | locus YIL066C, strain RNR3, stronger effect = lower value 1.01 | locus YIL073C, strain SPO22, stronger effect = lower value 1.06 | locus YIL125W, strain kgd1, stronger effect = lower value 1.03 | locus YIR030C, strain dcg1, stronger effect = lower value 1.02 | locus YJL092W, strain hpr5, stronger effect = lower value 1.03 | locus YJL095W, strain BCK1 (second series), stronger effect = lower value 1.02 | locus YJL095W, strain BCK1, stronger effect = lower value 1.02 and 0.998 | locus YJL115W, strain asf1, stronger effect = lower value 1.01 | locus YJL129C, strain trk1, stronger effect = lower value 1.05 | locus YJL134W, strain LCB3, stronger effect = lower value 1 | locus YJL154C, strain vps35, stronger effect = lower value 1.03 | locus YJL164C, strain tpk1, stronger effect = lower value 1.01 | locus YJL166W, strain qcr8, stronger effect = lower value 1.03 | locus YJL168C, strain set2, stronger effect = lower value 1.02 | locus YJL187C, strain SWE1 (second series), stronger effect = lower value 1.02 | locus YJL187C, strain SWE1, stronger effect = lower value 1.01 | locus YJR043C, strain POL32, stronger effect = lower value 0.995
